# The campaign covered roughly 5,500 compounds. About 2,000 (36%) were called active. Another 18% or so got no clear call; they are omitted. This is one part of the list. Values without a mark were called inactive. Rule as the data show it: active = normalized growth mostly below about 0.91 (no sharp cut-off); inconclusive = no clear call, values can overlap the other calls; inactive = mostly above about 0.92.
# Experiment: chemical genetic growth profiling, strain panel (AID 1159580);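 also: tested at 20 µM; growth read once vehicle control cultures reached saturation at 30 °C; 1 = growth at the plate median or of vehicle wells; lower values mean less growth of the strain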
# Settings: growth OD
smiles,measurement,setting,value
COc1cc(OC)c2c(OC)c(-c3ccc4c(c3)OCO4)c(=O)oc2c1,normalized growth,"S. cerevisiae deletion strains, locus YJR075W, strain HOC1, hits give low values",0.972
same,normalized growth,"S. cerevisiae deletion strains, locus YKL009W, strain mrt4, hits give low values",1
same,normalized growth,"S. cerevisiae deletion strains, locus YKL068W, hits give low values",0.984
same,normalized growth,"S. cerevisiae deletion strains, locus YKL085W, strain MDH1 (second series), hits give low values",0.99
same,normalized growth,"S. cerevisiae deletion strains, locus YKL085W, strain MDH1, hits give low values",0.99
same,normalized growth,"S. cerevisiae deletion strains, locus YKL160W, strain elf1, hits give low values",0.931
same,normalized growth,"S. cerevisiae deletion strains, locus YKL190W, strain CNB1, hits give low values",0.984
same,normalized growth,"S. cerevisiae deletion strains, locus YKR001C, strain vps1, hits give low values",0.927
same,normalized growth,"S. cerevisiae deletion strains, locus YKR026C, strain gcn3, hits give low values",0.992
same,normalized growth,"S. cerevisiae deletion strains, locus YKR091W, strain srl3, hits give low values",0.978
same,normalized growth,"S. cerevisiae deletion strains, locus YLL001W, strain dnm1, hits give low values",0.97
same,normalized growth,"S. cerevisiae deletion strains, locus YLL026W, hits give low values",0.979
same,normalized growth,"S. cerevisiae deletion strains, locus YLL041C, strain sdh2, hits give low values",0.987
same,normalized growth,"S. cerevisiae deletion strains, locus YLR027C, strain aat2, hits give low values",0.934
same,normalized growth,"S. cerevisiae deletion strains, locus YLR039C, strain RIC1, hits give low values",0.865
same,normalized growth,"S. cerevisiae deletion strains, locus YLR058C, strain SHM2, hits give low values",0.99
same,normalized growth,"S. cerevisiae deletion strains, locus YLR102C, strain apc9, hits give low values",1
same,normalized growth,"S. cerevisiae deletion strains, locus YLR113W, strain HOG1, hits give low values",0.917
same,normalized growth,"S. cerevisiae deletion strains, locus YLR221C, strain rsa3, hits give low values",0.943
same,normalized growth,"S. cerevisiae deletion strains, locus YLR258W, strain gsy2, hits give low values",0.959
same,normalized growth,"S. cerevisiae deletion strains, locus YLR262C, strain YPT6 (second series), hits give low values",0.783 (active)
same,normalized growth,"S. cerevisiae deletion strains, locus YLR262C, strain YPT6, hits give low values",0.879
same,normalized growth,"S. cerevisiae deletion strains, locus YLR268W, strain sec22, hits give low values",0.946
same,normalized growth,"S. cerevisiae deletion strains, locus YLR320W, strain mms22, hits give low values",0.867 (active)
same,normalized growth,"S. cerevisiae deletion strains, locus YLR330W, strain CHS5, hits give low values",0.991
same,normalized growth,"S. cerevisiae deletion strains, locus YLR342W, strain FKS1 (second series), hits give low values",0.952
same,normalized growth,"S. cerevisiae deletion strains, locus YLR342W, strain FKS1, hits give low values",0.957
same,normalized growth,"S. cerevisiae deletion strains, locus YLR357W, strain rsc2, hits give low values",0.997
same,normalized growth,"S. cerevisiae deletion strains, locus YLR370C, strain arc18, hits give low values",0.981
same,normalized growth,"S. cerevisiae deletion strains, locus YLR371W, strain rom2, hits give low values",0.984
same,normalized growth,"S. cerevisiae deletion strains, locus YLR384C, strain iki3, hits give low values",0.977
same,normalized growth,"S. cerevisiae deletion strains, locus YLR418C, strain cdc73, hits give low values",0.849
same,normalized growth,"S. cerevisiae deletion strains, locus YML016C, strain PPZ1, hits give low values",0.985
same,normalized growth,"S. cerevisiae deletion strains, locus YML032C, strain rad52, hits give low values",0.995
same,normalized growth,"S. cerevisiae deletion strains, locus YML120C, strain ndi1, hits give low values",0.998
same,normalized growth,"S. cerevisiae deletion strains, locus YML124C, strain tub3, hits give low values",0.986
same,normalized growth,"S. cerevisiae deletion strains, locus YMR058W, strain fet3, hits give low values",0.962
same,normalized growth,"S. cerevisiae deletion strains, locus YMR078C, strain ctf18, hits give low values",0.991
same,normalized growth,"S. cerevisiae deletion strains, locus YMR125W, strain sto1, hits give low values",1
same,normalized growth,"S. cerevisiae deletion strains, locus YMR129W, hits give low values",0.989
same,normalized growth,"S. cerevisiae deletion strains, locus YMR205C, strain PFK2, hits give low values",0.866 (active)
same,normalized growth,"S. cerevisiae deletion strains, locus YMR223W, strain ubp8, hits give low values",0.981
same,normalized growth,"S. cerevisiae deletion strains, locus YMR231W, strain pep5, hits give low values",0.973
same,normalized growth,"S. cerevisiae deletion strains, locus YMR263W, strain SAP30, hits give low values",0.966
same,normalized growth,"S. cerevisiae deletion strains, locus YMR307W, strain GAS1, hits give low values",0.905
same,normalized growth,"S. cerevisiae deletion strains, locus YNL067W, strain RPL9B, hits give low values",0.99
same,normalized growth,"S. cerevisiae deletion strains, locus YNL071W, strain lat1, hits give low values",0.816 (active)
same,normalized growth,"S. cerevisiae deletion strains, locus YNL128W, strain TEP1, hits give low values",1
same,normalized growth,"S. cerevisiae deletion strains, locus YNL153C, strain GIM3, hits give low values",0.988
same,normalized growth,"S. cerevisiae deletion strains, locus YNL183C, strain NPR1, hits give low values",0.888
same,normalized growth,"S. cerevisiae deletion strains, locus YNL209W, strain ssb2, hits give low values",0.987
same,normalized growth,"S. cerevisiae deletion strains, locus YNL233W, strain BNI4, hits give low values",0.965
same,normalized growth,"S. cerevisiae deletion strains, locus YNL248C, strain rpa49, hits give low values",0.978
same,normalized growth,"S. cerevisiae deletion strains, locus YNL250W, strain rad50, hits give low values",0.997
same,normalized growth,"S. cerevisiae deletion strains, locus YNL271C, strain bni1, hits give low values",0.987
same,normalized growth,"S. cerevisiae deletion strains, locus YNL298W, strain CLA4, hits give low values",0.997
same,normalized growth,"S. cerevisiae deletion strains, locus YNL307C, strain MCK1, hits give low values",0.792 (active)
same,normalized growth,"S. cerevisiae deletion strains, locus YNL322C, strain KRE1 (second series), hits give low values",0.993
same,normalized growth,"S. cerevisiae deletion strains, locus YNL322C, strain KRE1, hits give low values",0.993
same,normalized growth,"S. cerevisiae deletion strains, locus YNR049C, strain mso1, hits give low values",0.992
same,normalized growth,"S. cerevisiae deletion strains, locus YNR052C, strain pop2, hits give low values",0.991
same,normalized growth,"S. cerevisiae deletion strains, locus YOL006C, strain TOP1, hits give low values",0.89
same,normalized growth,"S. cerevisiae deletion strains, locus YOL012C, strain htz1",0.711
same,normalized growth,"S. cerevisiae deletion strains, locus YOL147C, strain pex11, hits give low values",0.985
same,normalized growth,"S. cerevisiae deletion strains, locus YOR001W, strain rrp6, hits give low values",0.991
same,normalized growth,"S. cerevisiae deletion strains, locus YOR061W, strain CKA2, hits give low values",0.989
same,normalized growth,"S. cerevisiae deletion strains, locus YOR069W, strain VPS5, hits give low values",0.988
same,normalized growth,"S. cerevisiae deletion strains, locus YOR070C, strain gyp1, hits give low values",0.977
same,normalized growth,"S. cerevisiae deletion strains, locus YOR080W, strain dia2, hits give low values",0.989
same,normalized growth,"S. cerevisiae deletion strains, locus YOR083W, strain WHI5, hits give low values",0.937
same,normalized growth,"S. cerevisiae deletion strains, locus YOR106W, strain vam3, hits give low values",0.957
same,normalized growth,"S. cerevisiae deletion strains, locus YOR136W, strain idh2, hits give low values",0.99
same,normalized growth,"S. cerevisiae deletion strains, locus YOR144C, strain elg1, hits give low values",0.982
same,normalized growth,"S. cerevisiae deletion strains, locus YOR184W, strain ser1, hits give low values",0.891
same,normalized growth,"S. cerevisiae deletion strains, locus YOR231W, strain MKK1, hits give low values",0.943
same,normalized growth,"S. cerevisiae deletion strains, locus YOR265W, strain rbl2, hits give low values",0.981
same,normalized growth,"S. cerevisiae deletion strains, locus YOR270C, strain vph1, hits give low values",0.835
same,normalized growth,"S. cerevisiae deletion strains, locus YOR290C, strain snf2, hits give low values",0.932
same,normalized growth,"S. cerevisiae deletion strains, locus YOR316C, strain cot1, hits give low values",0.983
same,normalized growth,"S. cerevisiae deletion strains, locus YPL051W, strain arl3, hits give low values",0.899 (active)
same,normalized growth,"S. cerevisiae deletion strains, locus YPL055C, strain LGE1, hits give low values",0.949
same,normalized growth,"S. cerevisiae deletion strains, locus YPL078C, strain atp4, hits give low values",0.945
same,normalized growth,"S. cerevisiae deletion strains, locus YPL106C, strain sse1, hits give low values",0.945
same,normalized growth,"S. cerevisiae deletion strains, locus YPL240C, strain hsp82, hits give low values",0.984
same,normalized growth,"S. cerevisiae deletion strains, locus YPL241C, strain CIN2, hits give low values",0.992
same,normalized growth,"S. cerevisiae deletion strains, locus YPL256C, strain CLN2, hits give low values",0.959
same,normalized growth,"S. cerevisiae deletion strains, locus YPR119W, strain clb2, hits give low values",0.97
same,normalized growth,"S. cerevisiae deletion strains, locus YPR141C, strain kar3, hits give low values",1
same,normalized growth,"S. cerevisiae deletion strains, locus YPR163C, strain tif3, hits give low values",0.969
same,normalized growth,"S. cerevisiae deletion strains, locus YPR167C, strain met16, hits give low values",0.989
same,normalized growth,"S. cerevisiae deletion strains, strain wtn01, hits give low values",0.968
same,normalized growth,"S. cerevisiae strains, strain wild type, hits give low values",0.982
